Only a selection was taken, and hits are over-represented in it overall.
mcGAS RapidFire = inhibitors of Mus musculus cyclic GMP-AMP synthase, initial high-throughput assay, cell-free, RapidFire MS. recombinant mouse cGAS, cGAMP by RapidFire MS. inhibition, % at 12.5 µM. actives 0.18% (n = 130,000). AID 1259397, 2018;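 active = inhibition of cGAS enzyme activity at or above 60%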;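 note: enzyme stimulated by 45 bp dsDNA with ATP and GTP substrates; cGAMP share of summed cGAMP plus half ATP and half GTP signals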
Target sequence (Q8C6L5 whole entry, looked up): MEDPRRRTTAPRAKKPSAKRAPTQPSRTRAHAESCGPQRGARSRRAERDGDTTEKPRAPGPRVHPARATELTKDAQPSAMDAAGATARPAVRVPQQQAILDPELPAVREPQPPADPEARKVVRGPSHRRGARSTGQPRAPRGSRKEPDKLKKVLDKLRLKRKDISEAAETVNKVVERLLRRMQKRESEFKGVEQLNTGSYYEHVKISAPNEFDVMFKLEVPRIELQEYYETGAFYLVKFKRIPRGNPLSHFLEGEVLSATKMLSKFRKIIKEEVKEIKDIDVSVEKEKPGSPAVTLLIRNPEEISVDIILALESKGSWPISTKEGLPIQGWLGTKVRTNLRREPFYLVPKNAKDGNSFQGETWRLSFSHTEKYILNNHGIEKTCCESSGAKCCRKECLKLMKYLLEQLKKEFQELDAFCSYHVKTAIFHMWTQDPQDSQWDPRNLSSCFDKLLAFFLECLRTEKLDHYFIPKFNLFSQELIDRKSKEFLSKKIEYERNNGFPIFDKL
Active calls of the source: *; ! = a repeat was not active.

SMILES	mcGAS RapidFire
CCOc1ccc(NC(=O)COc2ccc3c(C)cc(=O)oc3c2)cc1	-4
COc1cc(CN2CCSCC2)ccc1OCC(O)CN1CCCCCC1 (stereo not drawn)	-9
CN(Cc1cccc(Cl)c1)C(=O)CCc1nc2sc3c(c2c(=O)[nH]1)CCC3	5
Cc1ccccc1N=Cc1c(C(F)(F)F)[nH]n(-c2nc3ccccc3s2)c1=O	69*
Cc1ccn2cc(C(=O)NC(C)c3ccc4c(c3)CCC(=O)N4)nc2c1 (stereo not drawn)	-6
O=C(O)CNC(=O)CN1C(=O)CSC1=S	13
COC(=O)Cn1cnc2c(nnn2Cc2ccc(C)cc2)c1=O	4
CCCC1C(C#N)C(=N)SC(=N)C1C#N (stereo not drawn)	-1
CCOC(=O)C1=C(COC(=O)C=Cc2ccc(Br)o2)NC(=O)NC1C (stereo not drawn)	10
Cc1ccc(NC(=O)c2ccc(S(N)(=O)=O)c(C)c2)cc1C	-11
CCOC(=O)C=C1SCC(=O)N1CC(=O)OCC	-8
Cn1ccsc1=NC(=O)c1ccc(NC(=O)OC(C)(C)C)cc1	-14
O=c1[nH]c(CCl)nc2sc3c(c12)CCCC3	3
CCOC(=O)c1[nH]nc2c1C(=O)N(CC)C2=O	62*
Nc1ccnn1Cc1ccccc1Br	-7
O=C1N=c2ccccc2=C1c1sc(N2CCCCC2)nc1O	88*
NC(=O)NO	1
c1ccc(CCc2nn3c(C4COc5ccccc5O4)nnc3s2)cc1 (stereo not drawn)	54
CC(C)OC(=O)N1CCC(Nc2cncc(Cl)n2)CC1	-9
Cc1cccc(-n2nnnc2SCC(=O)N2CCc3ccccc32)c1	-6
CC(Sc1nc2ccccc2c(=O)n1C1CC1)C(=O)N1CCCC1 (stereo not drawn)	8
CCc1noc(C(C)N2CCN(S(=O)(=O)c3c(C)c(C)c(C)c(C)c3C)CC2)n1 (stereo not drawn)	-3
OCCN1CCN(c2cnc(-c3cccc4ccccc34)cn2)CC1	-9
Cc1cncc(N[C@H](C)c2ccccc2)n1	-10
COC(=O)[C@H]1C[C@@H](O)CCN1C(=O)c1ccccc1NCc1cccs1	-10
SMILES	mcGAS RapidFire
Cc1cc(C(=O)NNC(=O)CCNC(=O)c2ccco2)c(C)o1	-7
Cc1ccc(OC2CCN(Cc3ccncc3)CC2)c(C(=O)N2CCCC(O)C2)c1 (stereo not drawn)	7
O=C(CN(C(=O)c1cccc2ccccc12)C1CC1)NC1CC1	-15
Nc1c2c(nc3ccccc13)CCCC2	-6
CCCN1CCCC1C(=O)N1CCCN(Cc2nccn2C)CC1 (stereo not drawn)	94*
CC(C(=O)Nc1ccccc1)N(C)Cc1ccc(Cl)cc1 (stereo not drawn)	-7
CC(C)c1cc(-c2nn3c(C4COc5ccccc5O4)nnc3s2)n[nH]1 (stereo not drawn)	70*
COc1ccc(C2c3sc(=O)[nH]c3SC3C(=O)NC(=O)C32)cc1 (stereo not drawn)	-2
O=C1C2Sc3[nH]c(=O)sc3C(c3ccc(O)cc3)C2C(=O)N1c1ccc(Cl)cc1 (stereo not drawn)	0
O=C(NNc1ccc(Cl)cc1)c1nc2ccc(Cl)cc2c(=O)n1CCO	-11
COc1ccc2nc(CNC(C)CC(C)(C)OC)[nH]c2c1 (stereo not drawn)	-15
COc1ccccc1NS(=O)(=O)c1cc(F)ccc1F	4
O=S(=O)(Cc1ncc(-c2cccc(F)c2)o1)CC1CCCO1 (stereo not drawn)	-4
CC(C)(C)OC(=O)Nc1ccncc1C(=O)c1ccccc1	-21
CCC(=O)N1CC23C=CC(CC2CC12CCCCC2)O3 (stereo not drawn)	-14
O=C(c1ccc(=O)n(Cc2cccc(F)c2)n1)N1CCc2ccccc21	-5
C[n+]1c2cc(N)ccc2cc2ccc(N)cc21	99*!
CC(=O)Nc1ccc(-c2ccc(C(C)N3CCOCC3)cc2)cn1 (stereo not drawn)	-32
Cc1nn(CC(=O)c2ccc(Cl)cc2Cl)c(C)[n+]1N	-14
Cc1cc(NN=Cc2ccccn2)nc2ccccc12	-3
Oc1ccc2ccccc2c1N=Nc1c(O)ccc2ccccc12	-12
CC(C)c1cc(C2CCN(C(=O)C3=NN(C)C(=O)CC3)CC2)[nH]n1	78*
COc1cccc(-c2ccc3c(c2)N(Cc2ccc4c(c2)OCO4)C(=O)C(C)S3)c1 (stereo not drawn)	-12
Cn1nnc2c(N3CCN(S(=O)(=O)c4cccs4)CC3)ncnc21	-6
O=C(O)c1ccc(N=Nc2c(-c3ccccc3)[nH]n(-c3ccc([N+](=O)[O-])cc3)c2=O)cc1	76*
SMILES	mcGAS RapidFire
O=c1c(O)c(-c2ccccc2)oc2cc(O)ccc12	-8
CCN1CCN(c2nc3c(C)cccn3c(=O)c2C=C2SC(=S)N(CCOC)C2=O)CC1	-5
Cc1cccc(Nc2ncnc3c2nnn3C)n1	-8
N#Cc1ccc(N=Nc2c(-c3ccc([N+](=O)[O-])cc3)[nH]n(-c3ccccc3)c2=O)cc1	-3
COc1ccc2nc3cc(Cl)ccc3c(Nc3cc(CN4CCCC4)c(O)c(CN4CCCC4)c3)c2n1	33
O=c1[nH]n2c(=O)c3ccccc3nc2c2ccccc12	90*
O=C(Nc1nc(-c2cc3cc(Br)ccc3oc2=O)cs1)c1ccccc1	-10
O=S(=O)(O)c1cc(N=C=S)ccc1/C=C/c1ccc(N=C=S)cc1S(=O)(=O)O	98*
CCc1c(C)[nH]n(-c2nc3ccccc3[nH]2)c1=O	-2
OC[C@H]1O[C@@H](Oc2ccc(O)cc2)[C@H](O)[C@@H](O)[C@@H]1O	-10
CN(C)C(=O)Cc1ccccc1NC(=O)NCCCn1ccnc1	94*
CCOC(=O)C1=C(C)NC(C)=C(C(=O)OC)C1c1cccc([N+](=O)[O-])c1 (stereo not drawn)	-13
COc1ccc(Cn2cccc(C)c2=O)c(Cl)c1	-3
Cc1cc(C(=O)NNC(=O)C=Cc2ccco2)c(C)o1	67*
CC(C)c1cc(C2CCN(C(=O)c3nc(C(C)C)cs3)CC2)[nH]n1	-25
CCC(C)[n+]1c(C)cc(C=C2Sc3ccccc3N2CC)cc1C (stereo not drawn)	-10
CC1(C(=O)Nc2cccc(NS(C)(=O)=O)c2)CCN1Cc1ccc2ccccc2c1 (stereo not drawn)	-11
CNC(=S)N=Nc1c(O)[nH]c2ccc([N+](=O)[O-])cc12	22
N=C(N)N1CCN(Cc2ccc(Br)s2)CC1	-45
O=C(O)c1cc(=O)[nH]n1-c1ccc(Cl)nn1	6
Cc1cc(S(=O)(=O)NC(C)(C)CC(C)(C)C)ccc1F	-3
CC(=C(C#N)C#N)c1ccc2c(c1)OCO2	-2
CCCCn1c(=O)[nH]c(=O)c2c1nc(CSc1ncn[nH]1)n2CC	-11
CC1CCCCN1C(=O)C1CCN(C(=O)c2ccc(Br)cc2)CC1 (stereo not drawn)	-6
Cc1cc(CN2C(=O)C(C)Sc3ccc(S(C)(=O)=O)cc32)no1 (stereo not drawn)	-19
CC(C)=NNc1nc(Cl)c(C#N)c(Cl)c1Cl	75*
